This passage reports inhibition results from ChEMBL document CHEMBL1961873, “Compounds: GSK PKIS; Assays: Nanosyn kinase panel” (2012).

The test system of assay [1] is Tyrosine-protein kinase ABL1 (Homo sapiens), P00519 [T315I]. The following applies: at 1 µM.
Assay [2] deals with Tyrosine-protein kinase ABL1 (Homo sapiens), P00519 [Y253F]. The following applies: at 0.1 µM.
For assay [3] the test system is unchanged. The conditions noted are these: at 1 µM.
The target in assay [4] is Tyrosine-protein kinase ABL1 (Homo sapiens) (UniProt P00519). The conditions noted are these: at 0.1 µM.
The target is the same in assay [5]. The following applies: at 1 µM.
The target of assay [6] is ALK tyrosine kinase receptor (Homo sapiens) (UniProt Q9UM73). The conditions noted are these: at 0.1 µM.
ALK tyrosine kinase receptor (Homo sapiens), sequence (Q9UM73 19-1620 limits assumed): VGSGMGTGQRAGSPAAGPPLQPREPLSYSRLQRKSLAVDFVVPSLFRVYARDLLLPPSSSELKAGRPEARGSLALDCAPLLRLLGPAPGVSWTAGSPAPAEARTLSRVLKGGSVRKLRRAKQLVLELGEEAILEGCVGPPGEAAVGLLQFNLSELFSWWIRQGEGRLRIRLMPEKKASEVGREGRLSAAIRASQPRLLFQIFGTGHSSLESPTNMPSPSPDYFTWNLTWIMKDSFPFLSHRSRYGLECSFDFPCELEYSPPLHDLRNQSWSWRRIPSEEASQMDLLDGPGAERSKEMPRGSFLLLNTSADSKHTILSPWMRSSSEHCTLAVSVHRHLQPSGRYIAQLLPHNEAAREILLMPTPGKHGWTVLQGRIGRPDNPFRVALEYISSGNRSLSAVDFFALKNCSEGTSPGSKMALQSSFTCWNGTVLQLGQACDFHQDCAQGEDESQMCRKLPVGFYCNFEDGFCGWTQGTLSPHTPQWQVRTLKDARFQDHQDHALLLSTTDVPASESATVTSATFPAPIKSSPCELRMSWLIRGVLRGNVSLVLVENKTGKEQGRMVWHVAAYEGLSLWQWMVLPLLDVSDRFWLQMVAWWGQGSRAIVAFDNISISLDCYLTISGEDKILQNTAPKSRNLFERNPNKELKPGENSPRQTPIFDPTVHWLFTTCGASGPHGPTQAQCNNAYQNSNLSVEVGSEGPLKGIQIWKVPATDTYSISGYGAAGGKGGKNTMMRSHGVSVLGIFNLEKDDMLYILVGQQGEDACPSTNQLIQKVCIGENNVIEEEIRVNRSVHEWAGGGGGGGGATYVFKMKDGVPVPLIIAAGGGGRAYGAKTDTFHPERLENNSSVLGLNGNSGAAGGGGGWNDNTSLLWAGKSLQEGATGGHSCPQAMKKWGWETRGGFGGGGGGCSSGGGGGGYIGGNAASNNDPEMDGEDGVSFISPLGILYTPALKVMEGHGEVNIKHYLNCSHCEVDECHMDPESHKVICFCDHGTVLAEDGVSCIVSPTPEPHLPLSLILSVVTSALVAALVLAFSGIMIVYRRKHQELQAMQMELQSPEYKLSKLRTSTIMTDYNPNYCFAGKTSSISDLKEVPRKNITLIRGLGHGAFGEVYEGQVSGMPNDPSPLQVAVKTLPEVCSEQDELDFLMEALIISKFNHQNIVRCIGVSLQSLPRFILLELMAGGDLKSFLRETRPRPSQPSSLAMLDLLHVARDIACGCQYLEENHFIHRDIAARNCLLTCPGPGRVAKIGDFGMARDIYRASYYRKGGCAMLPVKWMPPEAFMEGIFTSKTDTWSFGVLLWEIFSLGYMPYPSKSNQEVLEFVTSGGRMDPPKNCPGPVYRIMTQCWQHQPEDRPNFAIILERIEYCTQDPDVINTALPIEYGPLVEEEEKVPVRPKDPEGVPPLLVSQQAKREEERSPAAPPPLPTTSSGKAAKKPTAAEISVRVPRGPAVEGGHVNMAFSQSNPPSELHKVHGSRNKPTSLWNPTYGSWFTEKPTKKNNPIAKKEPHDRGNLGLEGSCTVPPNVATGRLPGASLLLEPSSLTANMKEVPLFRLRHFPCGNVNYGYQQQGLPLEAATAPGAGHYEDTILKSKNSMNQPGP
The target is the same in assay [7]. The following applies: at 1 µM.
Assay [8] deals with Tyrosine-protein kinase ABL2 (Homo sapiens) (UniProt P42684). The conditions noted are these: at 0.1 µM.
Tyrosine-protein kinase ABL2 (Homo sapiens), sequence (P42684 whole entry): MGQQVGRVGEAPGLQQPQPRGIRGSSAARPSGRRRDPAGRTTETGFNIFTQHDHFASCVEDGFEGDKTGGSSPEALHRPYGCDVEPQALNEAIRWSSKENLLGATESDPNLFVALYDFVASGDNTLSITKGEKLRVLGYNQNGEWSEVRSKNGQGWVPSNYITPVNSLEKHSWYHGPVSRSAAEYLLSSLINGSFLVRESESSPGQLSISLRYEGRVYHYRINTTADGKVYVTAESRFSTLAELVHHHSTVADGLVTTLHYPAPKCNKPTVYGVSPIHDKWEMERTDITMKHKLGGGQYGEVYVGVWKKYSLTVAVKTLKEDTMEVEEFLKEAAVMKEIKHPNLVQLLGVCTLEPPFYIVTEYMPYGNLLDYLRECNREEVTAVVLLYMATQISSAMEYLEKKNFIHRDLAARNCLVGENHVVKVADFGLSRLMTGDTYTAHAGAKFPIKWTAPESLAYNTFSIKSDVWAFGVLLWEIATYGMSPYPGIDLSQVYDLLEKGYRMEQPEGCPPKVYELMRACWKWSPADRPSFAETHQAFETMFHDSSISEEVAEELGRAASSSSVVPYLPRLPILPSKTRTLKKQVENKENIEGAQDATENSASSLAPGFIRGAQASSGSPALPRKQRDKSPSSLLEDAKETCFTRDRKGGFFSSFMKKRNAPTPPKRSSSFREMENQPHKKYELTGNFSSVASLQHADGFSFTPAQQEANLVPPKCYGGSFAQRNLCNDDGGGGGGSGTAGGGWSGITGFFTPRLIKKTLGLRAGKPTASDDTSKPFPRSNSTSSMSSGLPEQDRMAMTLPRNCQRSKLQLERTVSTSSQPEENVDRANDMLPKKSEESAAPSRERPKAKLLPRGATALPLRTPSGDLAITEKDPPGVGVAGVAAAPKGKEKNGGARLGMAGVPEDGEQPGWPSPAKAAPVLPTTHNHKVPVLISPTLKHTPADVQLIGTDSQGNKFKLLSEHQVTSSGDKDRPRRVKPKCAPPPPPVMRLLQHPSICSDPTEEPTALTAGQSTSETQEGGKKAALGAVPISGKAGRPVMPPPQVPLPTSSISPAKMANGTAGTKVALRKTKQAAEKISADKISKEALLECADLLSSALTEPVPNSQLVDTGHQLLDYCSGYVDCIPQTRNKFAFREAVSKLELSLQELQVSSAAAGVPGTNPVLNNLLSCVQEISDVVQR
Assay [9] has the same target. The conditions noted are these: at 1 µM.
Assay [10] has as its target Tyrosine-protein kinase receptor UFO (Homo sapiens) (UniProt P30530). The conditions noted are these: at 0.1 µM.
Assay [11] has the same target. The following applies: at 1 µM.
Assay [12] concerns the target Tyrosine-protein kinase Blk (Homo sapiens) (UniProt P51451). The conditions noted are these: at 0.1 µM.
Assay [13] has the same target. The following applies: at 1 µM.
The target of assay [14] is T1, Cytoplasmic tyrosine-protein kinase BMX (Homo sapiens) (UniProt P51813).
T1 sequence (whole entry): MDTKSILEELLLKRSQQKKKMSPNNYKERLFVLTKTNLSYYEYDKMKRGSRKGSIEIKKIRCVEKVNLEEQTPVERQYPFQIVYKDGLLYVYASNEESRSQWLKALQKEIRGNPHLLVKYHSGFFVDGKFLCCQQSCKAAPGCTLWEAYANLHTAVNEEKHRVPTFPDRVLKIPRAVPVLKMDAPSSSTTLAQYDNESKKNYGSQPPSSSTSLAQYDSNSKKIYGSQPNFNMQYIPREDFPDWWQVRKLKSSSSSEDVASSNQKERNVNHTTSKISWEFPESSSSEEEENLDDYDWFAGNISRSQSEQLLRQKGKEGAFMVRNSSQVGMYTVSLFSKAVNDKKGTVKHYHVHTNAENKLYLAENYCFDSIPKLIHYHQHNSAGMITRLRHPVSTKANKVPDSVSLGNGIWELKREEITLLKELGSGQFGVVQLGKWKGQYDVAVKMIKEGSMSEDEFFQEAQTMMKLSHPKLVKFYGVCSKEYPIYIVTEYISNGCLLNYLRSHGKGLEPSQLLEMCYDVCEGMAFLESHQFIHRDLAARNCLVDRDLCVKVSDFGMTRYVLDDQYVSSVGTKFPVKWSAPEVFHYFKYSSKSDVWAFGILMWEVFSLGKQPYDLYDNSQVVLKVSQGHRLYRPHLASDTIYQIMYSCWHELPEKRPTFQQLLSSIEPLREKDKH
The conditions noted are these: at 0.1 µM.

In assay [15] the target is T1, Cytoplasmic tyrosine-protein kinase BMX (Homo sapiens). The conditions noted are these: at 1 µM.
Assay [16] deals with Protein-tyrosine kinase 6 (Homo sapiens) (UniProt Q13882). The following applies: at 0.1 µM.
Protein-tyrosine kinase 6 (Homo sapiens), sequence (Q13882 whole entry, looked up): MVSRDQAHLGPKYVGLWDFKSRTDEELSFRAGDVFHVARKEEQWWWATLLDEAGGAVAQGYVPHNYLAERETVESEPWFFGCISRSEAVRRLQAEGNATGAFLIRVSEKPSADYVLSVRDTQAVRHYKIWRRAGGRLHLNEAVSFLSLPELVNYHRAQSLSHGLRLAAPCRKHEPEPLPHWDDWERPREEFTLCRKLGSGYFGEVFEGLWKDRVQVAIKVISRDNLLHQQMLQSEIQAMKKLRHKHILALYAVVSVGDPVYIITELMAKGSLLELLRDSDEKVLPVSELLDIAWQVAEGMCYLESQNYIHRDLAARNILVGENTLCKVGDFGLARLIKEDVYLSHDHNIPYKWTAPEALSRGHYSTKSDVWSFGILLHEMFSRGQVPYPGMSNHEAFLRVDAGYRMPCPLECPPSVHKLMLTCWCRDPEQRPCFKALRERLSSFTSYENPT
For assay [17] the target is unchanged. The conditions noted are these: at 1 µM.
Assay [18] addresses Tyrosine-protein kinase BTK (Homo sapiens) (UniProt Q06187). The following applies: at 0.1 µM.
For assay [19] the target is unchanged. The following applies: at 1 µM.
In assay [20] the target is Tyrosine-protein kinase CSK (Homo sapiens) (UniProt P41240). The following applies: at 0.1 µM.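 Also: value given is the averaged percent inhibition of CSK kinase activity, from the GSK PKIS kinase inhibitor set screening panel.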
Tyrosine-protein kinase CSK (Homo sapiens), sequence (P41240 2-450 limits assumed): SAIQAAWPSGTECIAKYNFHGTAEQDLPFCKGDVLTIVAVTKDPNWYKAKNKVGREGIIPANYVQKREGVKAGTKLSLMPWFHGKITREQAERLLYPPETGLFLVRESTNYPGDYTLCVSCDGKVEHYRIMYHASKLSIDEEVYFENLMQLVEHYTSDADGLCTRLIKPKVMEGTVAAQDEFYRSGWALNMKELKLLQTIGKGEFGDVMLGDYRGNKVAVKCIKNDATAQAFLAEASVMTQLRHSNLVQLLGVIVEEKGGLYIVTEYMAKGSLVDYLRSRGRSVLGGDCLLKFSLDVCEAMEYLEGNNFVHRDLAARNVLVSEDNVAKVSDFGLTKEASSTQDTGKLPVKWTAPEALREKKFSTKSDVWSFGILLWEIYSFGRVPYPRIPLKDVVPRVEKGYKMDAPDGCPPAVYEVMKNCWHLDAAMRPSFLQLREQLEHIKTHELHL

Tyrosine-protein kinase BTK (Homo sapiens), sequence (Q06187 whole entry): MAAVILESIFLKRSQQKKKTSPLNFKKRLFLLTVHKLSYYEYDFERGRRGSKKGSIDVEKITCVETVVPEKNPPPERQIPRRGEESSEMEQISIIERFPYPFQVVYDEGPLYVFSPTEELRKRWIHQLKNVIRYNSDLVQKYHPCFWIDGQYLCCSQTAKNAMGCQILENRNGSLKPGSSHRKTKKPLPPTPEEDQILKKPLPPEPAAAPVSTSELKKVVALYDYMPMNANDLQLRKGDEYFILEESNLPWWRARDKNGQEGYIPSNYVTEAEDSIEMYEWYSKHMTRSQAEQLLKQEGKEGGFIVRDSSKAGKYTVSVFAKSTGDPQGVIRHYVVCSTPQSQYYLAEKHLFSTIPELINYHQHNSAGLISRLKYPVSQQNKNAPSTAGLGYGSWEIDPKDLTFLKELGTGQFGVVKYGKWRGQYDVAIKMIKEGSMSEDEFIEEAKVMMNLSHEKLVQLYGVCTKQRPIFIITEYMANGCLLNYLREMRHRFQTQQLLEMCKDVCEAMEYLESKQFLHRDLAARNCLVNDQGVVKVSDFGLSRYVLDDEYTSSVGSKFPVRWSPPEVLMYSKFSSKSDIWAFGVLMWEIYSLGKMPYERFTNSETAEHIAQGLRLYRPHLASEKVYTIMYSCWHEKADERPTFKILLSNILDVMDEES
Tyrosine-protein kinase Blk (Homo sapiens), sequence (P51451 2-505 limits assumed): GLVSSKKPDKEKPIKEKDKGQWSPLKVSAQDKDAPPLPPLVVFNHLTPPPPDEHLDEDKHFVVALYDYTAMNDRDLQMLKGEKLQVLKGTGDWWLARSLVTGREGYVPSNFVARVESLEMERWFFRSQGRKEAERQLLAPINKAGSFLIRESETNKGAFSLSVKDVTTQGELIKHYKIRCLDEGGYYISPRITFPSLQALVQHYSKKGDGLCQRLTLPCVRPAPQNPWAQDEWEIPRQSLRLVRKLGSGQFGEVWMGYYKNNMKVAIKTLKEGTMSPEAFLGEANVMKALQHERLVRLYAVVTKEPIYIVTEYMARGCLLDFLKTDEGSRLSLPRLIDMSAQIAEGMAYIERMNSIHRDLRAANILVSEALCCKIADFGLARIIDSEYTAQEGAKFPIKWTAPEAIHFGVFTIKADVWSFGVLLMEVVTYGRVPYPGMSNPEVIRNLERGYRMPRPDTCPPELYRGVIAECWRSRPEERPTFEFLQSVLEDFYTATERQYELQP

With `CC(C)(CO)CNC(=O)c1ccc2c(c1)/C(=N/Nc1ccc(S(N)(=O)=O)cc1)C(=O)N2`, the inhibition – broadly, the drop in the measured response relative to a control, in per cent – in assay [1] was 8.62%; in assay [2], -0.6%; in assay [3], 12.8%; in [4], -2.29%; in assay [5], 10.7%; in [6] it was -0.91%. The inhibition is -1.23% in assay [7]; -1.16% in [8]; 3.31% in assay [9]; 1.56% in assay [10]; 6.57% in assay [11]; -0.9% in assay [12]. For the same compound, the inhibition was 10.8% in [13]; -1.83% in assay [14]; 0.67% in assay [15]; -2.27% in assay [16]; -0.34% in assay [17]; 0.27% in [18]. Also, the inhibition was -2.23% in assay [19] and 0.77% in assay [20].
As to `CC(=O)NCc1cccc(C#Cc2cncnc2Nc2ccc(OCc3cccc(F)c3)c(Cl)c2)c1`, the inhibition was 1.56% in assay [1]; 1.3% in assay [2]; 2.58% in assay [3]; -0.31% in [4]; 2.82% in [5]; -0.48% in [6]. In addition, the inhibition in [7] was 0.2%; in assay [8], -0.67%; in assay [9] it was -0.87%; in assay [10], -0.21%; in assay [11], 0.14%; in assay [12] it was -0.03%. The inhibition is 0.29% in assay [13]; 2.32% in assay [14]; 0.07% in [15]; 0.12% in assay [16]; 3.96% in [17]; -1.42% in [18]. The results for the inhibition in assay [19] and in [20] were -0.78% and -0.86%, respectively.
As to `CNC(=O)c1cccc(C#Cc2cncnc2Nc2ccc(OCc3cccc(F)c3)c(Cl)c2)c1`, the inhibition came out at 2.43% in [1]; 0.77% in assay [2]; 3.36% in assay [3]; 0.98% in assay [4]; 5.91% in [5]; 1.88% in assay [6]. Besides, the inhibition in [7] is 3.83%; in [8], 2.79%; in assay [9], 4.76%; in [10], -1.87%; in assay [11], -0.81%; in assay [12] it was 1.53%. The inhibition was 1.17% in [13]; -1.48% in assay [14]; 1.31% in assay [15]; -0.91% in assay [16]; 2.87% in assay [17]; 2.52% in [18]. In addition, the inhibition in [19] was -0.29%; in assay [20], 1.96%.
Regarding `CC1=C(C(=O)Nc2cc(Cl)c3[nH]ncc3c2)C(c2ccc(C(F)(F)F)cc2)CC(=O)N1` (stereo not given), the inhibition in assay [1] worked out at 3.3%; in assay [2], 3.38%; in assay [3], 4.41%; in assay [4], 2.62%; in assay [5], 1.72%; in assay [6], 2.22%. The inhibition in assay [7] was 2.26%; in assay [8], 3.63%; in assay [9], 3.51%; in assay [10] it was -4.79%; in [11], -2.18%; in assay [12], 4.37%. For the same compound, the inhibition in [13] is 33.2%; in [14], 0.59%; in assay [15], 4.11%; in assay [16] it was 5.88%; in [17] it was 10.3%; in assay [18], -0.51%. The inhibition in assay [19] was 0.33%; in assay [20], 4.43%.
On to `COC(=O)c1sc(-n2cnc3cc(OC)c(OC)cc32)cc1OCc1ccccc1C(F)(F)F`, for which the inhibition in assay [1] came to 4.91%; in assay [2], 6.46%; in assay [3], 21.6%; in assay [4] it was 3.86%; in assay [5], 12.3%; in assay [6], 3.59%. Moreover, the inhibition in assay [7] is 12.4%; in assay [8], 3.44%; in assay [9], 5.92%; in assay [10], -8.88%; in assay [11], -2.03%; in assay [12], 3.54%. Moreover, the inhibition in [13] is 22.4%; in assay [14] it was 3.04%; in [15], 6.66%; in assay [16], 2.66%; in assay [17], 4.35%; in assay [18], -0.65%. Also, the inhibition in [19] amounted to 1.6%; in assay [20], 1.76%.
Turning to `Nc1ncc(-c2cccc(S(N)(=O)=O)c2)c2scc(-c3ccc(F)c(Cl)c3)c12`, the inhibition in assay [1] was 35%; in [2], 62.6%; in assay [3], 92.4%; in [4], 60.5%; in [5] it was 87.6%; in assay [6], 4.32%. Moreover, the inhibition in assay [7] is 13.8%; in assay [8], 35.4%; in assay [9], 78.4%; in assay [10] it was -4.87%; in [11], -2.44%; in [12] it was 5.6%. Moreover, the inhibition turned out to be 28.2% in assay [13]; 14.5% in assay [14]; 56.5% in assay [15]; 7.08% in assay [16]; 47.5% in [17]; 3.15% in assay [18]. Moreover, the figures for the inhibition in [19] and in assay [20] were 25.1% and 23.1%, respectively.
